Source: the supplement of paper PMC3545927
The list shows a part of the results. No count for the full screen is at hand.

Target: furin, P09958
Assay: furin cleavage Z-score vs untreated control; higher = more cleavage, active = 3.5 or more, inactive = 1 or less, 8 variable residues between constant flanks
In short: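 Furin cleavage was scored on 8-mer peptides joined to a cDNA oligonucleotide and bound to magnetic beads at the N-terminus. Digestion with purified furin (1:10 enzyme:substrate, 0.01 ml, 50 mM HEPES pH 7.5, CaCl2, NaCl) lasted 7.5, 15 or 30 min. Freed DNA was tagged with adapters by PCR, sequenced and counted; the cleavage Z-score is the lowess-adjusted log count versus furin-free reactions, scaled by median absolute deviation.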

Chain of furin, P09958 (P09958 whole entry): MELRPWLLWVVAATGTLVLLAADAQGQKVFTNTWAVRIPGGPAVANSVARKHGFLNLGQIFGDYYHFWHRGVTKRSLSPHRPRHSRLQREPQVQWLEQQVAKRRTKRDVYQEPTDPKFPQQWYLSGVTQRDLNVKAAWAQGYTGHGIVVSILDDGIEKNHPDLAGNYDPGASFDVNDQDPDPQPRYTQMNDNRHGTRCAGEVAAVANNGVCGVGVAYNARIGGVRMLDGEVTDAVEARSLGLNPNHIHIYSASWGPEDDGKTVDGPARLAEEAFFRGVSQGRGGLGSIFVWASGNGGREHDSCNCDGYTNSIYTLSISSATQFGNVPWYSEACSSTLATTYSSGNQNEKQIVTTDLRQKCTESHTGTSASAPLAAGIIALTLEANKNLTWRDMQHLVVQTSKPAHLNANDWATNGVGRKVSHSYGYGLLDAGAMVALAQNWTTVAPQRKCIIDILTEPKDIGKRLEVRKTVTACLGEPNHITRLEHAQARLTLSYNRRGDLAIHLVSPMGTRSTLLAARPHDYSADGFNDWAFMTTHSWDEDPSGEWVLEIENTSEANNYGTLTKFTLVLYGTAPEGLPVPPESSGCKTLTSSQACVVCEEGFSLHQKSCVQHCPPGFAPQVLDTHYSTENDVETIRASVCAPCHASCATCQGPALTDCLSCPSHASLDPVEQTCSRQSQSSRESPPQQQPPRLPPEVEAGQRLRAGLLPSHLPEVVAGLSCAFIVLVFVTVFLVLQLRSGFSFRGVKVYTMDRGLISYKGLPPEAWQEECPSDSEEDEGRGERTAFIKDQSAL

Row | Sequence | furin cleavage Z-score (7.5 min) | furin cleavage Z-score (15 min) | furin cleavage Z-score (30 min)
1 | CALEFWEGVFAGNASASA [HC938] | 0.499 (inactive) | -0.214 (inactive) | -0.35 (inactive)
2 | CAMDECSQHLAGNASASA [HC1691] | -1.05 (inactive) | -0.767 (inactive) | -1.23 (inactive)
3 | CAEHPCHRPSAGNASASA [HC2335] | 0.592 (inactive) | 0.873 (inactive) | -0.909 (inactive)
4 | CADTEVAASCAGNASASA [HC566] | 0.247 (inactive) | 0.504 (inactive) | -0.572 (inactive)
5 | CARGMRALGVAGNASASA [FS-1710] | -0.000681 (inactive) | 0.448 (inactive) | 0.128 (inactive)
6 | CARGKPGIYRAGNASASA [HC907] | 0.0246 (inactive) | 1.3 | 0.963 (inactive)
7 | CARFGRGFTVAGNASASA [FS-2922] | 0.116 (inactive) | 0.0326 (inactive) | 0.349 (inactive)
8 | CARGKRATTVAGNASASA [FS-3249] | 8.17 (active) | 9.95 (active) | 8.35 (active)
9 | CARGKRAITDAGNASASA [FS-2554] | 9.38 (active) | 10.5 (active) | 9.27 (active)
10 | CARGGRDHGDAGNASASA [FS-2014] | -0.697 (inactive) | -0.0412 (inactive) | -1.45 (inactive)
11 | CAWPLYGNEGAGNASASA [HC202] | 0.645 (inactive) | -0.347 (inactive) | 0.229 (inactive)
12 | CAEVVTMTWVAGNASASA [HC148] | 0.302 (inactive) | 0.42 (inactive) | 1.21
13 | CAPALSTGLIAGNASASA [HC502] | 1.72 | 1.24 | -0.0208 (inactive)
14 | CARRKRTAVTAGNASASA [FS-2070] | 8.61 (active) | 9.73 (active) | 8.8 (active)
15 | CARFDRFILTAGNASASA [FS-2331] | -0.835 (inactive) | 0.56 (inactive) | 1.87
16 | CARRKRYALTAGNASASA [FS-2231] | 5.6 (active) | 9.1 (active) | 7.92 (active)
17 | CAMAFTAAVTAGNASASA [HC1056] | 0.143 (inactive) | -0.123 (inactive) | 0.0661 (inactive)
18 | CARNKRYALTAGNASASA [FS-2730] | 4.76 (active) | 6.64 (active) | 8.66 (active)
19 | CAEVVTSTQVAGNASASA [HC2242] | 0.0534 (inactive) | -0.769 (inactive) | -0.513 (inactive)
20 | CAMEECSQMLAGNASASA [HC1746] | 0.461 (inactive) | -0.78 (inactive) | 0.807 (inactive)
21 | CAEVVTTTWVAGNASASA [HC156] | 0.967 (inactive) | 0.111 (inactive) | 0.291 (inactive)
22 | CASCLRHKRSAGNASASA [FS-716] | 4.23 (active) | 3.94 (active) | 4 (active)

Row | Sequence | furin cleavage Z-score (7.5 min) | furin cleavage Z-score (15 min) | furin cleavage Z-score (30 min)
23 | CAINFRDKRSAGNASASA [FS-667] | 10.5 (active) | 11.5 (active) | 8.52 (active)
24 | CASCLTVPASAGNASASA [HC252] | -0.0568 (inactive) | -0.538 (inactive) | -1.9 (inactive)
25 | CAQESQKKRSAGNASASA [FS-1474] | -0.591 (inactive) | -0.0857 (inactive) | 0.142 (inactive)
26 | CATEKRKKRSAGNASASA [FS-879] | 10.8 (active) | 10.5 (active) | 9.01 (active)
27 | CAIERRKKRSAGNASASA [FS-1341] | 11.5 (active) | 11.5 (active) | 10.3 (active)
28 | CAMEECSKHLAGNASASA [HC1734] | 0.481 (inactive) | 1.71 | -0.626 (inactive)
29 | CAVVCCLMSYAGNASASA [HC104] | -0.57 (inactive) | -0.101 (inactive) | -0.447 (inactive)
30 | CAEPVVCCSMAGNASASA [HC2139] | 0.036 (inactive) | -1.42 (inactive) | 1.07
31 | CAVLDSHYQDAGNASASA [HC1400] | -0.288 (inactive) | -1.98 (inactive) | 0.522 (inactive)
32 | CATEHRVCRSAGNASASA [FS-508] | 3.96 (active) | 5.27 (active) | 4.89 (active)
33 | CAIERVHKRSAGNASASA [FS-1342] | 6.81 (active) | 7.58 (active) | 7.96 (active)
34 | CASDDRLCRSAGNASASA [FS-1484] | -0.386 (inactive) | 0.196 (inactive) | -1 (inactive)
35 | CAEYVEIRQVAGNASASA [HC1205] | -0.199 (inactive) | -0.194 (inactive) | 1.29
36 | CAFTAAVTSPAGNASASA [HC1057] | -0.794 (inactive) | -0.905 (inactive) | -0.554 (inactive)
37 | CARTARAVSPAGNASASA [FS-2611] | 5.89 (active) | 8.14 (active) | 7.16 (active)
38 | CARAARGTSPAGNASASA [FS-2633] | -0.591 (inactive) | -1.01 (inactive) | 1.21
39 | CARTARAWGKAGNASASA [FS-3102] | -0.427 (inactive) | 0.174 (inactive) | 1.29
40 | CARTARSEEDAGNASASA [FS-3103] | -1.19 (inactive) | -0.787 (inactive) | 0.992 (inactive)
41 | CARPEKSVNKAGNASASA [FS-1759] | -1.61 (inactive) | 0.261 (inactive) | -0.528 (inactive)
42 | CARTARSTNKAGNASASA [FS-2094] | 5.26 (active) | 7.87 (active) | 5.51 (active)
43 | CARFARHVSPAGNASASA [FS-2138] | 10.5 (active) | 9.18 (active) | 9.56 (active)
44 | CALKAKLMPQAGNASASA [HC1158] | 1.55 | 0.58 (inactive) | -1.58 (inactive)
